Values without a mark were called inactive. Calls of active or inactive are those of the source.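 How the source made its calls: active means calcium retention capacity relative to untreated control above about 1.1 ratio (limit read from the data); inactive means the rest.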

The nature of this assay: mitochondrial Ca2+ retention capacity increase – biochemical, dry powder samples, uHTS hits, Calcium Green-5N, dose response (AID 743360). The note with it: isolated mitochondria, Ca retention capacity.
Turning to `CC1CCN(CCCC(=O)c2ccc(Br)cc2)CC1`, the CRC/CRC0 ratio at 12.5 uM (higher = more inhibition) is 1.05. Consider `O=C(Nc1ccc(CN2CCCCC2)cc1)c1cccc(Cl)c1`, for which the CRC/CRC0 ratio at 12.5 uM (higher = more inhibition) was 1.16 (active). For `COc1ccc(Cl)cc1S(=O)(=O)Nc1ccc(N2CCN(C)CC2)cc1` the value was 1.03; for `COc1ccc(Cl)cc1S(=O)(=O)Nc1ccc(CN2CCN(C)CC2)cc1`, 1.03; for `CCN(CC)c1ccc(NC(=O)c2ccc(OC)c(Cl)c2)cc1`, 0.976. With `O=C(Nc1ccc(OCc2ccccc2)c(Cl)c1)c1cc(-c2cccc(O)c2)on1`, the CRC/CRC0 ratio at 12.5 uM (higher = more inhibition) was above 1. For `COc1ccc(Cl)cc1C(=O)Nc1ccc(CN2CCOCC2)cc1` the value was 1.2 (active); for `COc1ccc(NC(=O)c2cc(-c3cccc(O)c3)on2)cc1Cl`, 3.26 (active); for `CN1CCN(Cc2ccc(NS(=O)(=O)c3cc(Cl)cc(Cl)c3)cc2)CC1`, 1.1. For `O=C(Nc1ccc(CN2CCCCC2)cc1)c1cc(OCc2ccccc2)ccc1Cl` the value was 2.26 (active); for `CC(C)C1CCN(CCCC(=O)c2ccc(Br)cc2)CC1`, 1.16 (active).

As to `O=S(=O)(Nc1ccc(CN2CCCCC2)cc1)c1cccc(Cl)c1`, the CRC/CRC0 ratio at 12.5 uM (higher = more inhibition) was 1.03. For `COc1ccc(Cl)c(C(=O)Nc2ccc(CCN3CCCCC3)cc2)c1` the value was above 1; for `COc1cccc(-c2cc(C(=O)Nc3cc(Cl)ccc3C)no2)c1`, 1.08; for `CN1CCN(c2ccc(NS(=O)(=O)c3ccc(F)c(Cl)c3)cc2)CC1`, 1.08.

As to `O=C(Nc1ccc(Cl)cc1)c1cc(-c2ccccc2)on1`, the CRC/CRC0 ratio at 12.5 uM (higher = more inhibition) was above 1. For `COc1ccc(Cl)cc1C(=O)Nc1ccc(CCN2CCOCC2)cc1` the value was 1.23 (active).

(Values after PubChem BioAssay AID743360 (Molecular Libraries Program, Specialized Chemistry Center, …, 2014).)
